Rows were chosen to be rich in hits. Some 8% of all compounds tested hit in one or more screens of this group.
SARS PLpro yeast: qHTS of Yeast-based Assay for SARS-CoV PLP. S. cerevisiae expressing SARS-CoV PLpro, growth rescue. actives 0.19% (n = 330,000). Potency, µM (series often up to 32.9 µM), without a hit: at the highest dose activity, positive = growth rescue, usual class: activators. AID 485353, 2010; calls by dose curve; also: potency is read from the fitted curve at half-maximal effect; 0% is about no effect; nearly all actives have a fitted effect of over 55% in size
HCMV antiviral: qHTS Assay for inhibitors of the human cytomegalovirus (HCMV); HFF cells, HCMV-luciferase reporter, 72 h; hits give low values; activity change, negative = inhibition, % at 57.5 µM; actives 4.5% (n = 410,000); AID 1259415, 2018; in the data active = activity change below about -60%; inconclusive = no clear call, values can overlap the other calls; inactive = above about -39%; also: % is scaled to controls: 0 for no effect and ±100 for the full control effect
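Steps: HFFs plated, 16 h 37C; compounds added; HCMV-luciferase added to MOI 1 PFU/cell; 72 h 37C; OneGlo reagent, 5 min room temperature; luminescence read, normalized to controls.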
Lassa entry inh: qHTS for Inhibitors of binding or entry into cells for Lassa Virus; Lassa virus pseudotype entry inhibition, cell reporter; Potency, µM (doses to about 37.9 µM), inactives show top-dose activity change, negative = inhibition, actives largely listed as inhibitors; actives 1.2% (n = 300,000); AID 540256, 2011; calls by dose curve; tested in HEK293 cells; also: potency is read from the fitted curve at half-maximal effect; % is scaled to controls: 0 for no effect and ±100 for the full control effect; nearly all actives have a fitted effect of over 50% in size
HCV inhibitor: qHTS Assay for Inhibitors of Hepatitis C Virus (HCV). Huh7.5.1 HCVcc-Cre infection, luciferase reporter, 44 h. Potency, µM (highest dose often 41.8 µM), inactives show at the highest dose activity change, negative = inhibition, usual class: inhibitors. actives 3.4% (n = 340,000); active = well fitted inhibition curve with a large enough effect; inconclusive = small, poorly fitted or top-dose-only effect, or another doubt; inactive = no such curve, though single readings can be large or run the other way; also: potency is read from the fitted curve at half-maximal effect; % is scaled to controls: 0 for no effect and ±100 for the full control effect
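Luciferase read-out (15 sec integration) after a 15 min room-temperature substrate step quantifies HCVcc-Cre infection. Cells, 1,000 per well, had compound added 4 h post-plating, then virus at ~0.5 moi, and were cultured 44 h.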
MARV entry inh: qHTS for inhibitors of binding or entry into cells for Marburg Virus; Potency, µM (top dose mostly 37.8 µM), for the others: at the highest dose activity change, negative = inhibition, usual class: inhibitors; actives 1.8% (n = 300,000); Marburg virus pseudotyped entry inhibition, cell reporter; calls by dose curve; tested in HEK293 cells; also: potency is read from the fitted curve at half-maximal effect; % is scaled to controls: 0 for no effect and ±100 for the full control effect
FMDV antiviral: High Throughput Screening for Foot and Mouth Disease Virus Antivirals; Potency, µM (titrated, usually from 57.9 µM), without a hit: at the highest dose activity change, negative = inhibition, usual class: inhibitors; actives 1.2% (n = 410,000); FMDV antiviral cell-based qHTS; calls by dose curve; tested in HEK293T cells; also: read-out not given here; potency is read from the fitted curve at half-maximal effect; % is scaled to controls: 0 for no effect and ±100 for the full control effect; nearly all actives have a fitted effect of over 45% in size
The depositor's hits bear a star; ? = inconclusive; · = not tested or not shown; + = active, no number; ! = not confirmed by another sample; [ ] = remark or other dose.

SMILES	SARS PLpro yeast	HCMV antiviral	Lassa entry inh	HCV inhibitor	MARV entry inh	FMDV antiviral
Cc1cc(=O)n2c3ccccc3n(CC(O)CN3CCN(CCO)CC3)c2c1C#N (centres undefined)	0%	-17	7%[46.1 µM]	?	8%[46.1 µM]	-5%
COc1ccc2cc(CN(CC3CCCO3)C(=O)Nc3ccccc3OC)c(=O)[nH]c2c1 (centres undefined)	-1%	-26	·	?	?	-14%
Cc1ccc(/C=C2\SC(=S)N(CCCC(=O)Nc3ccccn3)C2=O)cc1	3%	-104*	2.2µM*	?	?	?
Cc1ccc(-c2c(C(=O)NCCc3ccc(Cl)cc3)oc(=O)c3ccccc23)cc1	·	-4	27%[46.1 µM]	·	?	-27%
O=C(N/N=C/c1c[nH]c2ccccc12)c1ccc(Br)cc1	-8%	73	-23%[46.1 µM]	29%	?	11%
Cc1ccc(C2=CC(=O)N(CCN)C2)cc1	·	32	·	·	·	·
CN(C(=O)c1cccc(Nc2ccc(-c3ccc4c(c3)OCCO4)nn2)c1)C1CCCCC1	-2%	-93*	14µM*	?	?	-54%
OCC1(CCOc2ccccc2)CCN(Cc2ccc(OC(F)F)cc2)CC1	0%	13	-14%[46.1 µM]	13µM*	?	-24%
CCCCCCCCCCCCCCCC[n+]1ccccc1	·	-98*	?	3.2µM*	?	16µM*!
O=c1c2ccccc2nc2n1CCS2(=O)=O	0%	14	?	12%	23%[46.1 µM]	32µM*
COc1ccc(-c2cc3nc(C)c(CCC(=O)N4CCN(c5ccc(F)cc5)CC4)c(C)n3n2)c(OC)c1	·	6	21%[46.1 µM]	·	1%[46.1 µM]	0%
CCOc1ccc(N2C(=O)CN(CC(=O)OC)C2=S)cc1	-2%	-69*	-1%[46.1 µM]	11%	16%[46.1 µM]	14%
CCN(CC)C(=O)CN(c1cc2c(cc1OC)oc1ccccc12)S(=O)(=O)c1ccccc1	·	24	?	10µM*	10µM*	16%
COc1ccc(Br)cc1CNC(=O)c1cc(=O)[nH]c2ccc(S(=O)(=O)N3CCCCC3)cc12	·	1	-15%[46.1 µM]	·	·	-8%
CC(=O)Nc1ccc2c(c1)CCc1ccccc1-2	-5%	-9	0%[46.1 µM]	-21%	?	32%
O=C(O)Cc1csc(-c2ccccc2)n1	-1%	-63*	9%[46.1 µM]	-8%	-7%[46.1 µM]	17%
CCOc1ccc(NC(=O)CN2C(=O)CC(C)Sc3ccccc32)cc1 (centres undefined)	·	0	·	·	3%[46.1 µM]	-8%
COc1ccc(NC(C)=O)cc1NC(=O)c1cccc(S(=O)(=O)N2CCc3ccccc32)c1	-2%	-1	·	10µM*	·	-24%
CCOC(=O)c1c(C)oc2nc(C)nc(N3CCN(c4cccc(C)c4C)CC3)c12	·	6	?	·	·	0%
COCCCNCCCOc1ccc(Cl)cc1C(C)(C)C	-29%	-27	?	7.1µM*	?	?
CCOC(=O)c1cc(S(=O)(=O)N2CCN(c3ccc(OC)cc3)CC2)[nH]n1	·	-112*	24%[46.1 µM]	·	·	32%
CCn1c(CNc2ccc(Cl)cc2)nnc1SCCN1CCCCC1	9%	-106*	-1%	?	-28%	-19%
CC(C)[C@H]1C(=O)O[C@H](C(C)C)C(=O)N(C)[C@@H](C(C)C)C(=O)O[C@H](C(C)C)C(=O)N(C)[C@@H](C(C)C)C(=O)O[C@H](C(C)C)C(=O)N1C	-2%	·	·	?	·	11µM*
O=C(Nc1ccccc1N1CCCCC1)c1ccc(F)cc1	-14%	-25	-13%	?	-17%	0%
CC(=O)Oc1c(S(=O)(=O)c2ccc(C)cc2)c(C)nn1C(C)(C)C	-13%	12	?	26%	?	-19%
SMILES	SARS PLpro yeast	HCMV antiviral	Lassa entry inh	HCV inhibitor	MARV entry inh	FMDV antiviral
Cc1ccc(S(=O)(=O)c2nnn3c2nc(N2CCCCC2)c2ccccc23)cc1	27%	36	29%	-2%	?	-7%
CCOc1ccc(-c2nc(CCl)cs2)cc1	-1%	3	·	11%	·	-17%
CCN(CC(O)CON=C1c2ccccc2-c2ccccc21)S(=O)(=O)c1ccc(Cl)cc1 (centres undefined)	-11%	-31	1%	10µM*	?	-28%
O[C@H]1CN(Cc2cccs2)[C@@H](c2ccc(Cl)cc2)C[C@H]1n1cc(C2CC2)nn1	·	·	-24%[46.1 µM]	·	·	·
O=C(c1ccc(-c2ccccc2)cc1)N1CCC2CC1c1cc(-c3ccc4c(c3)OCO4)ccc12 (centres undefined)	·	-7	·	·	·	23%
Brc1cc2c(cc1/C=N/Nc1nc(N3CCCC3)nc(N3CCOCC3)n1)OCO2	-1%	-14	-16%	2.8µM*	-40%	?
Cc1ccc(C(=O)N/N=C/c2c(O)ccc3ccccc23)cn1	-10%	-97*	·	4.5µM*	·	20%
Cc1ccc(CNc2ccc3c(c2)OCO3)cc1	·	·	-22%	10µM*	?	15%
COc1cc(CN(C)Cc2cc(=O)oc3cc(C)c(Cl)cc23)ccc1OC(F)F	-10%	-20	?	10µM*	?	?
COC(=O)C(Nc1ccccc1Cl)(c1cc(C)c(O)c(C)c1)C(F)(F)F (centres undefined)	-26%	-78*	?	14µM*	?	-8%
Cc1ccc(C(=O)c2oc3ccccc3c2NC(=O)c2nc(S(C)(=O)=O)ncc2Cl)cc1F	·	14	-3%[46.1 µM]	·	23%[46.1 µM]	-6%
CCOC(=O)C1CCCN(C(c2ccccn2)c2c(C)[nH]c3ccccc23)C1 (centres undefined)	2%	-87*	-3%	22%	2%[46.1 µM]	5%
CC(=O)c1cccc(-n2c(=O)c3c4c(sc3n(Cc3ccccc3Cl)c2=O)CN(C(C)=O)CC4)c1	·	-1	·	·	?	-12%
O=C(/C=C/c1cccnc1)c1ccc(F)c(F)c1	-61%	67	12%[46.1 µM]	1%	7.1µM*	0%
CC(=O)Nc1ccc(S(=O)(=O)NCCC(=O)Nc2cccc(Cl)c2)cc1	1%	-2	·	-16%	?	19%
O=C(NCCCN1CCOCC1)c1ccc2c(c1)N(Cc1cccc(Cl)c1)C(=O)c1ccccc1S2	·	-89*	-14%[46.1 µM]	·	·	-21%
CCOC(=O)N1CCN(S(=O)(=O)N2CCCC(C(=O)NCc3ccc(OC)cc3)C2)CC1 (centres undefined)	6%	+	-1%	-15%	1%[46.1 µM]	-14%
O=C(N/N=C1\CCc2ccccc21)c1ccccc1O	-32%	-27	?	6%	5µM*	-33%
Cc1nn(-c2ccccc2)c(N2CCCC2)c1/C=N/NC(=O)C1CC1	3%	-61*	?	?	?	-26%
O=c1[nH]c(=O)n(C2CC(O)C(CO)O2)cc1I (centres undefined)	·	-6	19%[46.1 µM]	16%	19%	-2%
c1csc(-n2nc3ccccc3n2)c1	1%	-66*	10%	-28%	25%	10%
